Screening results as filed in PubChem.
CRE Fsk mod = CRE-bla signaling modulation under forskolin stimulation. CHO CRE-bla reporter (cAMP response element driving beta-lactamase), forskolin EC10, beta-lactamase ratio. Potency, µM (titrated, usually from 38.2 µM), actives largely listed as activators. actives 2.5% (n = 71,000); active = well fitted activation curve with a large enough effect in the signal ratio, with a control signal flat, not every such curve was filed as active; inconclusive = small, poorly fitted or top-dose-only effect, or effect the other way, or a change in a side signal; the % refers to the signal ratio
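CRE-bla CHO reporter cells treated with compound titration plus EC10 NKH 477 (water-soluble forskolin), incubated 3 h at 37 °C; CCF4 loading 2 h at room temperature, 460/530 nm emission ratio read, AC50 values derived for positive or negative modulators.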
4-MU autofl = compounds fluorescent in 4-MU spectral region | compound autofluorescence, 340/450 nm, 4-MU equivalents; active compounds read high | max dye-equivalent concentration, M | actives 11% (n = 59,000) | AID 589; in the data active = max dye-equivalent concentration above about 10 nM; inconclusive = mostly about 1.1 nM to 9.6 nM
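Intrinsic fluorescence at 340/450 nm (ex/em) was read after 15 min at room temperature in pH 8.0, 100 mM Tris. Each compound concentration expressed as 4-MU-equivalent concentration from a six-point 4-MU standard series on each plate.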
HSD17B inhib = blocks hydroxysteroid 17-beta dehydrogenase activity | Q99714 | recombinant HSD17B10, NADH fluorescence kinetic | Potency, µM (highest dose often 57.1 µM), most hits filed as inhibitors | actives 7.6% (n = 75,000) | AID 893;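 note: the protocol describes HADH2 (HSD17B10) and not the HSD17B4 of the title; nearly all actives have a fitted effect of over 70% in size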
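Enzyme plus compound, 15 min room temperature; substrate mix added (NAD+ 1 mM, beta-hydroxybutyryl-CoA 90 uM final); plates read kinetically for NADH fluorescence. HADH2 was His-tagged, E. coli-derived, 20 nM.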
AID923 = qHTS Assay for Allosteric/Competitive Inhibitors of Caspase-1: Spectroscopic Profiling in AFC Spectral Region; actives 1.1% (n = 75,000); Potency, µM (titrated, usually from 57.5 µM), hits mostly activators; compound fluorescence, AFC spectral region (405/520 nm)
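Titrations up to 57 uM read every 20 sec for 3 min (405/520 nm) with 50 nM caspase 1 and 5 uM Ac-WEHD-AFC, pH 7.5 HEPES buffer. Fluorescence-vs-time intercept gave baseline, scaled against on-plate AFC standard.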
HADH2 inhib = HADH2 (human) dehydrogenase inhibition; Q99714; recombinant HADH2, NADH fluorescence, beta-hydroxybutyryl-CoA; Potency, µM (series often up to 57.1 µM), hits mostly inhibitors; actives 3.4% (n = 73,000); AID 886; note: nearly all actives have a fitted effect of over 60% in size
Target sequence (Q99714 whole entry, looked up, one chain of several): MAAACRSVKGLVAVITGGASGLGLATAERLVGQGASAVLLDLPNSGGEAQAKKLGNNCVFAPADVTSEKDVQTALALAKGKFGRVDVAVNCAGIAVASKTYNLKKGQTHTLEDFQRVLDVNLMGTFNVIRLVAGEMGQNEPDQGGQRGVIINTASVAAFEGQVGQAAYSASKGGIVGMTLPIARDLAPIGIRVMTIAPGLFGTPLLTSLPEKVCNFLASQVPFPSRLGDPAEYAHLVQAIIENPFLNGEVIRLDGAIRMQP
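E. coli-expressed His-tagged HADH2 tested at 20 nM in alkaline Tris buffer (pH 9.0); oxidation of 90 uM beta-hydroxybutyryl-CoA with 1 mM NAD+ tracked fluorimetrically for 4 min.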
A350 fluor = compounds fluorescent in Alexa 350 spectral region; Compound autofluorescence, 340/450 nm, Alexa 350 dye-equivalents; active compounds read high; max dye-equivalent concentration, M; actives 11% (n = 59,000); in the data active = max dye-equivalent concentration above about 10 nM; inconclusive = mostly about 1.1 nM to 9.6 nM
Numbers stand for hits; [ ] = another dose, or the depositor's remark. Hits are enriched below; roughly 14% of the tested compounds scored in any of these assays. Unless noted, calls come from the whole dose curve; as a rule, active = well fitted curve in the direction sought with a large enough effect; inconclusive = small, poorly fitted or top-dose-only effect, or another doubt; inactive = no such curve, though single readings can be large; an effect the other way counts as inactive or inconclusive.

`CC1=C(C(=O)OC(C)C)C(c2cccs2)C2=C(CCCC2=O)N1` (stereo not given) gave HSD17B inhib inconclusive, AID923 inactive and HADH2 inhib inactive.
Screening COc1ccc(C(=O)c2ccccc2O)c(O)c1 returned CRE Fsk mod inactive, 4-MU autofl inactive, HSD17B inhib inactive, AID923 inactive, HADH2 inhib inactive and A350 fluor inactive.
Screening Cc1ccc(-n2c(-c3ccncc3)nnc2-c2cccs2)cc1 returned CRE Fsk mod inactive, 4-MU autofl inactive, HSD17B inhib 25µM, AID923 inactive, HADH2 inhib inactive and A350 fluor inactive.
Screening COc1ccc2nc(NC(=O)c3ccc(-n4nc(C)cc4C)cc3)sc2c1 returned CRE Fsk mod inactive, 4-MU autofl 1.15e-07M, HSD17B inhib 25.1µM, AID923 inactive, HADH2 inhib inactive and A350 fluor 1.51e-07M.
CN(Cc1ccco1)c1nc(-c2cccc(C#N)c2)nc2ccccc12 was read as CRE Fsk mod inconclusive, 4-MU autofl inactive, HSD17B inhib inconclusive, AID923 inactive, HADH2 inhib inactive and A350 fluor inactive.
Screening O=C(C1CCN(Cc2ccccc2)CC1)N1CCCC1 returned CRE Fsk mod inactive, HSD17B inhib inactive, AID923 inactive and HADH2 inhib inactive.
`CCCCCCCCCCC/C=C\C(C)(C)/C=C\CCCC(=O)O` gave CRE Fsk mod inactive, 4-MU autofl inactive, HSD17B inhib inactive, AID923 inactive, HADH2 inhib inconclusive and A350 fluor inactive.
`CCc1cc2c(C)cc(=O)oc2cc1OC(=O)C1CCCN1C(=O)OC(C)(C)C` (stereo not given) gave CRE Fsk mod inconclusive, 4-MU autofl 3.69e-07M, HSD17B inhib inactive, AID923 inactive, HADH2 inhib inactive and A350 fluor 3.59e-07M.
CC1=C(C(=O)N2CCCCC2)C(c2cccs2)C2=C(CCCC2=O)N1 (stereo not given) was read as CRE Fsk mod inactive, HSD17B inhib 32µM, AID923 inactive and HADH2 inhib inconclusive.
Screening COc1cc2c(C#N)c(N3CCOCC3)nc(N)c2c(N)n1 returned CRE Fsk mod 10µM, 4-MU autofl 5.07e-07M, HSD17B inhib 25.1µM, AID923 inactive, HADH2 inhib inactive and A350 fluor 4.94e-07M.
CC(=O)N1C(C(=O)O)CSC1c1ccc(C)cc1 (stereo not given) was read as CRE Fsk mod inactive, HSD17B inhib inactive, AID923 inactive and HADH2 inhib inactive.
Screening CC(=O)OCC(=O)[C@@]12OC3(CCCC3)OC1CC1C3CCC4=CC(=O)C=C[C@@]4(C)[C@]3(F)C(O)C[C@]12C (stereo not given in full) returned HSD17B inhib inactive and AID923 inactive.
`Brc1ccc([C@H]2CN3CCSC3=N2)cc1` gave CRE Fsk mod inactive, 4-MU autofl 1.15e-08M, HSD17B inhib inactive, AID923 inactive, HADH2 inhib inactive and A350 fluor 1.15e-08M.
For CCCc1cc(=O)oc2c(C)c3occ(C)c3cc12 the results were HSD17B inhib inactive, AID923 inactive and HADH2 inhib inactive.
CCCN(Cc1cc2cc(OC)ccc2[nH]c1=O)C(=O)c1ccncc1 was read as CRE Fsk mod inactive, 4-MU autofl 2.2e-07M, HSD17B inhib 32µM, AID923 inactive, HADH2 inhib inactive and A350 fluor 2.9e-07M.
`O=C(c1ccncc1)N1CCC2(CCN(Cc3ccccc3)CC2)CC1` gave CRE Fsk mod inactive, 4-MU autofl inactive, HSD17B inhib inactive, AID923 inactive, HADH2 inhib inactive and A350 fluor inactive.
For COc1ccc(-c2nc(CS(=O)CC(=O)NCc3ccc(Cl)cc3)c(C)o2)cc1 (stereo not given) the results were CRE Fsk mod inactive, HSD17B inhib inconclusive, AID923 inactive and HADH2 inhib inactive.
Screening O=C1[C@H]2[C@H]3[C@H](O)[C@H](O)C/C(=N/OC[C@@H](O)COCc4ccco4)[C@@H]3CC[C@@H]2C(=O)N1C[C@@H]1CCCO1 returned HSD17B inhib inactive[11.4 µM], AID923 inactive[11.5 µM] and HADH2 inhib inactive[11.4 µM].
For CCC/C=C(\CCC)C(NC(=O)c1cccs1)c1ccc(C(F)(F)F)cc1 (stereo not given) the results were CRE Fsk mod inactive, HSD17B inhib inactive, AID923 inactive and HADH2 inhib inactive.
Screening CCCN(Cc1cc2cc(C)ccc2[nH]c1=O)C(=O)c1cccc(OC)c1 returned CRE Fsk mod inconclusive, 4-MU autofl inconclusive, HSD17B inhib inconclusive, AID923 inactive, HADH2 inhib inactive and A350 fluor inconclusive.
For O=C1c2ccccc2N2C(=O)c3ccccc3C2N1Cc1ccco1 (stereo not given) the results were CRE Fsk mod inconclusive, HSD17B inhib inactive, AID923 inactive and HADH2 inhib inconclusive.
`CC(NC(=O)c1ccccc1O)c1ccccc1` (stereo not given) gave CRE Fsk mod inconclusive, HSD17B inhib 25.1µM, AID923 inactive and HADH2 inhib 3.16µM.
Screening COC(=O)Nc1nc(C)c(C(=O)N(C)C)s1 returned CRE Fsk mod inconclusive, 4-MU autofl inconclusive, HSD17B inhib inactive, AID923 inactive, HADH2 inhib inactive and A350 fluor 1e-08M.
Cc1ccc(-c2nc(C#N)c(NCCc3ccccn3)o2)cc1 was read as CRE Fsk mod inactive, 4-MU autofl inactive, HSD17B inhib inconclusive, AID923 inactive, HADH2 inhib inactive and A350 fluor inactive.
Screening COC(=O)N1CCC2(CC1)CN(c1ccccc1)C2 returned CRE Fsk mod inconclusive, 4-MU autofl inactive, HSD17B inhib inactive, AID923 inactive, HADH2 inhib inconclusive and A350 fluor inactive.
Cc1ccc(C)c2[nH]c(=O)c(CN(Cc3ccco3)S(=O)(=O)c3ccc4c(c3)OCCO4)cc12 was read as CRE Fsk mod inactive, 4-MU autofl inconclusive, HSD17B inhib 25.1µM, AID923 inactive, HADH2 inhib inactive and A350 fluor inconclusive.
`CCCCN(CC)S(=O)(=O)N1CCC(C(=O)NCCCN2CCOCC2)CC1` gave CRE Fsk mod inactive, 4-MU autofl inactive, HSD17B inhib inactive, AID923 inactive, HADH2 inhib inactive and A350 fluor inconclusive.
Cn1c(C(=O)N2CCCc3ccccc32)cc2sccc21 was read as CRE Fsk mod inactive, 4-MU autofl inactive, HSD17B inhib inactive, AID923 inactive, HADH2 inhib inactive and A350 fluor inactive.
Screening CC1=C/C(=C/N(C)c2ccccc2)C(=O)S1 returned CRE Fsk mod inactive, 4-MU autofl inactive, HSD17B inhib 16µM, AID923 inactive, HADH2 inhib 6.3µM and A350 fluor inactive.
For COCCn1cnnc1SCC(=O)c1ccc(S(=O)(=O)N2CCCC2)cc1 the results were CRE Fsk mod inactive, 4-MU autofl 1.2e-08M, HSD17B inhib inactive, AID923 inactive, HADH2 inhib inactive and A350 fluor 1.8e-08M.
